Screening data from PubChem.
Only a selection was taken, and hits are over-represented in it overall.
ER stress death = ER stress cell death inhibition. 48,000 compounds, 0.33% hits. AID 1010. CSM14.1 thapsigargin ER stress survival, ATP luminescence. relative survival (cellular ATP), % at 15 µg/mL (by protocol);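 active = survival measured by cellular ATP above 50% at 15 µg/ml in the first screen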;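 note: cell death triggered by about 15 µM thapsigargin; ATP read 24 h after thapsigargin was added; plate controls were thapsigargin with DMSO for no effect and DMSO without thapsigargin for full effect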
An asterisk follows results filed as active.

SMILES	ER stress death
O=C(Nc1ncccn1)c1ccc([N+](=O)[O-])o1	65*
CCOC(=O)C(=CNc1ccc(C)c(C)c1)C(=O)OCC	1
COc1ccccc1-n1c(C=C2C(=O)N(C)c3ccccc32)nc2ccccc2c1=O	9
O=C(NCCNC(=O)c1cccs1)c1cccs1	4
CCN1C(=O)c2cccc3c(NC(=O)c4ccc(S(=O)(=O)N5CCCCCC5)cc4)ccc1c23	96*
O=C1CC(c2ccccc2)CC2=C1C(c1c(F)cccc1Cl)Nc1ccccc1N2 (configuration not stated)	105*
CC(C)c1ccc(N2C(=O)NC(=O)/C(=C/c3ccc(O)c(O)c3)C2=O)cc1	-2
Cc1ccc(N2CCCCC2)c2c1C(=O)c1ccccc1C2=O	5
Cc1ccccc1CN1CCN(C(=O)c2cccc(Cl)c2)CC1	2
COCCN1C(=O)C(=O)/C(=C(/O)c2ccccc2)C1c1ccc(OC)c(OC)c1 (configuration not stated)	9
O=C(c1ccc(Cl)cc1[N+](=O)[O-])N1CCN(C(c2ccccc2)c2ccccc2)CC1	13
C=CCOCC(O)CS(=O)Cc1ccc(Cl)cc1 (configuration not stated)	-3
O=C(CSc1nc2ccccc2s1)c1cccs1	14
Cc1cccc(C)c1-n1c(C)cc(/C=N/NC(=O)c2ccncc2)c1C	5
Cc1ccccc1C(=O)NNC(=O)c1ccco1	2
O=C1CC(c2ccccc2)CC2=C1C(c1cccc(Cl)c1Cl)Nc1ccccc1N2 (configuration not stated)	-1
O=C1/C(=C\c2ccc(-c3cccc(Cl)c3)o2)SC(=S)N1CCS(=O)(=O)O	1
O=C(CCc1ccccc1)Nc1ccc(Cl)c([N+](=O)[O-])c1	-3
COc1ccc(C2CC(=O)C3=C(C2)Nc2ccccc2NC3c2cccnc2)cc1OC (configuration not stated)	2
O=C(C(c1ccccc1)c1ccccc1)N1CCN(Cc2ccncc2)CC1	-2
O=C(CCN1C(=O)S/C(=C\c2ccc(Cl)cc2)C1=O)Nc1ccccc1	1
O=C(O)C1C2C=CC(O2)C1C(=O)N1CCN(C(c2ccccc2)c2ccccc2)CC1 (configuration not stated)	-3
CC(C)(C)c1cc(CCC(=O)NN2C(=O)CSC2=S)cc(C(C)(C)C)c1O	1
COc1ccc2ccccc2c1-c1nnc2ccc(C(F)(F)F)cn12	60*
O=C(/C=C/c1ccc(S(=O)(=O)Nc2ccccc2)cc1)C1C(=O)c2ccccc2C1=O	0
SMILES	ER stress death
COc1ccc(/C=C2\SC(=O)N(CCC(=O)O)C2=O)cc1OC	14
CCN1C(=O)/C(=C/c2ccc(OC(=O)c3ccc(F)cc3)c(OC)c2)SC1=S	1
COC(=O)Nc1ccc(S(=O)(=O)N2C(C)CCCC2C)cc1 (configuration not stated)	0
COc1cccc(N2C(=O)NC(=O)C(=Cc3ccc(N(C)C)cc3)C2=O)c1	-5
CCn1c2ccccc2c2cc(CN3CCN(C(=O)c4cccs4)CC3)ccc21	133*
CCOc1ccc(C(=O)Nc2ccc(Cc3ccncc3)cc2)cc1Cl	35
COc1ccc(CCN=CC2=C(O)CC(C)(C)CC2=O)cc1OC	9
COc1cc(CN2CCN(C(=O)c3ccc(-c4ccccc4)cc3)CC2)cc(OC)c1OC	75*
Nc1nnc(SCC(=O)c2ccc3c(c2)Cc2ccccc2-3)s1	15
O=C1c2ccccc2C(=O)N1CC#CCN1CCN(C(c2ccccc2)c2ccccc2)CC1	68*
O=C(C1CC1c1ccccc1)N1CCN(C(c2ccccc2)c2ccccc2)CC1 (configuration not stated)	104*
Nc1ncnc(Nc2ccc3ccccc3c2)c1[N+](=O)[O-]	1
COc1ccc(OC)c(NCC(O)Cn2c3ccccc3c3ccccc32)c1 (configuration not stated)	6
Cc1ccc(C2Nc3ccccc3NC3=C2C(=O)CC(c2ccc(Cl)cc2)C3)cc1[N+](=O)[O-] (configuration not stated)	7
O=C(C(c1ccccc1)c1ccccc1)N1CCN(Cc2ccc(F)cc2)CC1	63*
O=C1CC(c2ccc(Cl)cc2)CC2=C1C(c1ccccc1[N+](=O)[O-])Nc1ccccc1N2 (configuration not stated)	26
CC(C)CC(=O)N1CCN(Cc2ccc3ccccc3c2)CC1	-3
O=C(Nc1c[nH]c(=O)[nH]c1=O)c1ccc2c(c1)C(=O)N(N1C(=O)c3ccccc3C1=O)C2=O	5
O=C(N/N=C/c1ccc(Cl)c([N+](=O)[O-])c1)/C(=C\c1ccc2c(c1)OCO2)NC(=O)c1ccccc1	81*
CC1CC(Nc2ccccc2)c2ccccc2N1C(=O)c1cccc(Br)c1 (configuration not stated)	6
COC(=O)C1C(=O)CC(C)(O)C(C(=O)OC)C1c1ccc(Br)cc1 (configuration not stated)	7
COc1ccc(C(=O)NCCOc2ccccc2F)cc1OC	10
COc1ccc(C2CC(=O)C3=C(C2)Nc2ccccc2NC3c2ccc3c(c2)OCO3)cc1 (configuration not stated)	5
CC(C)(C)NCCOc1ccc(Cl)cc1	-4
Cc1ccc(OCCNC(=O)Cc2cccc3ccccc23)cc1C	12
SMILES	ER stress death
O=C1CCCC2=C1C(c1ccc([N+](=O)[O-])cc1)Nc1ccc(C(=O)c3ccccc3)cc1N2 (configuration not stated)	121*
O=C(Nc1cccc2ccccc12)C(=O)NC1CCCC1	6
COc1ccccc1CNC(=O)c1ccc(OC)c(OC)c1	11
COc1ccc(C(NC(=O)c2ccccc2)c2ccc3cccnc3c2O)cc1 (configuration not stated)	7
Cc1cccc(OCC(=O)N/N=C/c2cc(Br)cc(I)c2O)c1	5
O=C(COc1ccc2ccccc2c1)Nc1ccc(Cl)c(Cl)c1	0
O=[N+]([O-])c1ccc(-c2[nH]nc(-c3ccccc3)c2-c2nc3ccccc3[nH]2)cc1	3
CN1CCN(C(=O)c2cc(-c3ccccc3)nc3ccccc23)CC1	-2
Cc1cc(C(=O)Nc2ccc(S(=O)(=O)Nc3nccs3)cc2)ccc1[N+](=O)[O-]	16
O=C(Nc1cccc(NC(=O)c2cccc3ccccc23)c1)c1ccc(Cl)cc1Cl	9
Cc1cc(OCC(O)CN2CCN(c3ccccc3)CC2)cc(C)c1Cl (configuration not stated)	-5
O=C(c1cccs1)N1CCN(Cc2ccc(Cl)cc2)CC1	-4
COc1ccc(C2C(C(=O)c3ccccc3)C(=O)CC(C)(O)C2C(=O)c2ccccc2)cc1 (configuration not stated)	58*
COc1ccc(CN2CCN(C(=O)c3cccs3)CC2)cc1OC	-9
Cc1ccc(-c2nnc(NC(=O)c3ccccc3C)s2)cc1	8
COc1ccc(C2CC(=O)C3=C(C2)Nc2ccccc2NC3c2c(F)cccc2Cl)cc1 (configuration not stated)	1
O=C1CC(c2ccc(Cl)cc2)CC2=C1C(c1cc3c(cc1[N+](=O)[O-])OCO3)Nc1ccccc1N2 (configuration not stated)	84*
Cc1cc(NC(=O)c2ccc(-c3ccc(Br)cc3)o2)ccc1NC(=O)c1ccco1	-8
COC(=O)/C(=C\C=C\N(C)c1ccccc1)C(C)=O	-5
CN(C)c1ccc(-c2c(C#N)c(N)[nH]c(=S)c2C#N)cc1	0
